# Values without a mark were called inactive. A call without a number means that no potency is given here. Activity calls are given as the source filed them. Unless noted, calls follow the shape of the dose curve; as a rule, active = well fitted curve in the direction sought with a large enough effect in the repeat runs; inconclusive = weak or mixed curves; inactive = no such curve, though single readings can be large; an effect the other way counts as inactive or inconclusive.
# Columns and labels:
# [1] = target: Estrogen receptor (Homo sapiens) (UniProt P03372); experiment: qHTS assay to identify small molecule antagonists of the estrogen receptor alpha (ER-alpha) signaling pathway (AID 743069; active = well fitted curve in the direction sought with a large enough effect in the signal ratio in the repeat runs, not every such curve was filed as active; inconclusive = weak or mixed curves, or effect the other way; inactive = no such curve, though single readings can be large or run the other way; the % refers to the signal ratio; also: potency is read from the fitted curve at half-maximal effect)
# Estrogen receptor (Homo sapiens), sequence (P03372 whole entry, looked up): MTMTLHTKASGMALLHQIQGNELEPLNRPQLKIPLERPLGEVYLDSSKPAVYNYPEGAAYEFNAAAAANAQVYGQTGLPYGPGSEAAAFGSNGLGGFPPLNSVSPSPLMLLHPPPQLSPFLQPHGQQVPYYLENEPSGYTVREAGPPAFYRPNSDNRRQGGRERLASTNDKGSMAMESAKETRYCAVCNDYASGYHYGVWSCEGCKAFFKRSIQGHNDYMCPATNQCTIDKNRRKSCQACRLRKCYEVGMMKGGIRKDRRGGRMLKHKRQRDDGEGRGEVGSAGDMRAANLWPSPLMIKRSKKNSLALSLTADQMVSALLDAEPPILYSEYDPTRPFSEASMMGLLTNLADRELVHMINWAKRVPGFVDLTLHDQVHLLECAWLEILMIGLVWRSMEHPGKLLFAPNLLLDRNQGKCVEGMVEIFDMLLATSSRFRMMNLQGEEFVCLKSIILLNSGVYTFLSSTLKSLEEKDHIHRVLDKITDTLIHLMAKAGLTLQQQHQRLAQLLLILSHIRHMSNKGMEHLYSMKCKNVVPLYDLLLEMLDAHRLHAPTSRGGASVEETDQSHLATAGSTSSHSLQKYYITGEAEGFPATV
# Procedure, shortened: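 Screening used a UAS-driven beta-lactamase reporter integrated into HEK293 cells expressing ER-alpha, stimulated with 17beta-estradiol alongside test compounds over 18 hr at 37C; signal came from LiveBLAzer B/G FRET fluorescence.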
# [2] = target: Peroxisome proliferator-activated receptor gamma (Homo sapiens) (UniProt P37231); experiment: qHTS assay to identify small molecule agonists of the peroxisome proliferator-activated receptor gamma (PPARg) signaling pathway (AID 743094; active = well fitted activation curve with a large enough effect in the signal ratio in the repeat runs, not every such curve was filed as active; inconclusive = weak or mixed curves, or effect the other way; inactive = no such curve, though single readings can be large or run the other way; the % refers to the signal ratio)
# Peroxisome proliferator-activated receptor gamma (Homo sapiens), sequence (P37231 whole entry, looked up): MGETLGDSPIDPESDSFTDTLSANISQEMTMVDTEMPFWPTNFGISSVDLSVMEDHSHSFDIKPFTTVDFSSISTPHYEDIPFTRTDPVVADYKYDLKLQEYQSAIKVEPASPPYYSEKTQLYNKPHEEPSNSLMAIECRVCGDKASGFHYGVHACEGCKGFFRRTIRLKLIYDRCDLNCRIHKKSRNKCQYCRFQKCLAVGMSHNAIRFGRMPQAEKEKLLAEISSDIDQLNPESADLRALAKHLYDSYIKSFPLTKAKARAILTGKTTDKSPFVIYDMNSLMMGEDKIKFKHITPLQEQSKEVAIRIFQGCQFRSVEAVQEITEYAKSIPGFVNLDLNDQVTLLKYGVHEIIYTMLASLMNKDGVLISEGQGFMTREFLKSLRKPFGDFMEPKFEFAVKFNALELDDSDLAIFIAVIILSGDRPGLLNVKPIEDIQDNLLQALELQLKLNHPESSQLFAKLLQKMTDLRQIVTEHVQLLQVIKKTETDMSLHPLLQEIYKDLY
# Procedure, shortened: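 Cell-based bla reporter, HEK293H background, PPARg-driven UAS. Pre-incubation 5 h, 37C, 5% CO2. Compound 17 h, 37C. Substrate 1 h RT; fluorescence.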
# [3] = target: Peroxisome proliferator-activated receptor delta (Homo sapiens) (UniProt Q03181); experiment: qHTS assay to identify small molecule agonists of the peroxisome proliferator-activated receptor delta (PPARd) signaling pathway (AID 743212; calls by dose curve)
# Peroxisome proliferator-activated receptor delta (Homo sapiens), sequence (Q03181 whole entry, looked up): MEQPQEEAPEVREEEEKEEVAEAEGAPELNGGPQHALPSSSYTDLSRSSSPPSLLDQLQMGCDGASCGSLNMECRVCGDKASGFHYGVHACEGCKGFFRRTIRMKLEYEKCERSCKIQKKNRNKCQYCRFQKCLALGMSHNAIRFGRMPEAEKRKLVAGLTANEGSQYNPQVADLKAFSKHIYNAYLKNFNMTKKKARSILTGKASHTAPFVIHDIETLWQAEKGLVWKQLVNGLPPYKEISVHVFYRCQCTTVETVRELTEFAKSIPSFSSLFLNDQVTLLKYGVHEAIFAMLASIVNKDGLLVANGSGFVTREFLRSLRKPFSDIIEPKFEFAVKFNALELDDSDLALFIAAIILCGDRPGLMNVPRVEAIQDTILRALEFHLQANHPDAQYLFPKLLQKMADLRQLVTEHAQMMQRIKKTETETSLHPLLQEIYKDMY
# Procedure, shortened: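 Cells expressing a UAS-driven beta-lactamase reporter (PPARd-bla HEK293H) were given test compounds after a 5 h settle and kept at 37 C. Reporter activity was then measured as FRET fluorescence using LiveBLAzer B/G substrate.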
# [4] = target: Vitamin D3 receptor (Homo sapiens) (UniProt P11473); experiment: qHTS assay to identify small molecule agonists of the vitamin D receptor (VDR) signaling pathway (AID 743222; calls by dose curve)
# Vitamin D3 receptor (Homo sapiens), sequence (P11473 whole entry, looked up): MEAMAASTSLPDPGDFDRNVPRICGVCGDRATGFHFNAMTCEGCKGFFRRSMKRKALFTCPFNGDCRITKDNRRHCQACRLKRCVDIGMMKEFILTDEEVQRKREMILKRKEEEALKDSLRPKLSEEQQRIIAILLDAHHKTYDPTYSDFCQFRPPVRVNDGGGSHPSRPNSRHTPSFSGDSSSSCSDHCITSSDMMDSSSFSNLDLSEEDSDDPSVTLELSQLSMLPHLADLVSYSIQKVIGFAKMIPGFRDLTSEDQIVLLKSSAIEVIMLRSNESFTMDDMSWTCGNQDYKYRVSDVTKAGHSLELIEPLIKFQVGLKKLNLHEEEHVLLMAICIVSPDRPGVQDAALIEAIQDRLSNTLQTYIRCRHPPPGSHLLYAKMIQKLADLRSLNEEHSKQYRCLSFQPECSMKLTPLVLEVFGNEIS
# Procedure, shortened: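 Following 4 h attachment at 37C, VDR-bla cells (2,000 per well) received DMSO-dissolved compounds or controls. After 16 h incubation, LiveBLAzer B/G FRET substrate was added and fluorescence read 2 h later at room temperature.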
# [5] = target: Vitamin D3 receptor (Homo sapiens) (UniProt P11473); experiment: qHTS assay to identify small molecule antagonists of the vitamin D receptor (VDR) signaling pathway (AID 743223; active = well fitted inhibition curve with a large enough effect in the signal ratio in the repeat runs, not every such curve was filed as active; inconclusive = weak or mixed curves, or effect the other way; inactive = no such curve, though single readings can be large or run the other way; the % refers to the signal ratio)
# Procedure, shortened: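 Quantitative HTS in VDR-bla reporter cells stimulated with 1alpha,25-dihydroxyvitamin D3, 3 nM final. Compound exposure 16 h, 37C, 5% CO2. Read-out: beta-lactamase FRET substrate fluorescence, 2 h RT.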
# [6] = qHTS assay to identify small molecule antagonists of the glucocorticoid receptor (GR) signaling pathway - cell viability counter screen (AID 720693); also: nearly all actives have a fitted effect of over 55% in size; also: potency is read from the fitted curve at half-maximal effect
# [7] = qHTS assay for small molecule agonists of the antioxidant response element (ARE) signaling pathway (AID 743202; active = well fitted activation curve with a large enough effect in the signal ratio in the repeat runs, not every such curve was filed as active; inconclusive = weak or mixed curves, or effect the other way; inactive = no such curve, though single readings can be large or run the other way; the % refers to the signal ratio; also: potency is read from the fitted curve at half-maximal effect)
# Procedure, shortened: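 Steps: seed ARE-bla HepG2 cells (2,000/well); incubate 5 h at 37 C; add compounds by pin tool; incubate 16 h at 37 C; add FRET substrate; read fluorescence after 2 h at RT.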
# [8] = target: Bile acid receptor (Homo sapiens) (UniProt Q96RI1); experiment: qHTS assay to identify small molecule agonists of the farnesoid-X-receptor (FXR) signaling pathway (AID 743220; active = well fitted activation curve with a large enough effect in the signal ratio in the repeat runs, not every such curve was filed as active; inconclusive = weak or mixed curves, or effect the other way; the % refers to the signal ratio)
# Bile acid receptor (Homo sapiens), sequence (Q96RI1 whole entry, looked up): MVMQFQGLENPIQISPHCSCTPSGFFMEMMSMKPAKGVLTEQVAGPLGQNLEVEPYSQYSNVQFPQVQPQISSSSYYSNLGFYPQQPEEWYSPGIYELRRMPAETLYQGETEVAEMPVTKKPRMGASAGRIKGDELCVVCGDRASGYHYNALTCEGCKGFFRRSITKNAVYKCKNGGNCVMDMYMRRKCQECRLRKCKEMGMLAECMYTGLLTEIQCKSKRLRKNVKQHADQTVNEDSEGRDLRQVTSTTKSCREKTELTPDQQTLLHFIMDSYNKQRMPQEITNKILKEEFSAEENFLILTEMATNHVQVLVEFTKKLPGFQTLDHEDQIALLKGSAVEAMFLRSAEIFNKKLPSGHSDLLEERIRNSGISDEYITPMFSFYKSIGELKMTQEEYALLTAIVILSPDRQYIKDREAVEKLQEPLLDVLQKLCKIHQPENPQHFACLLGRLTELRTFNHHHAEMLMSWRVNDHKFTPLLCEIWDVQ
# Procedure, shortened: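 FXR-UAS-bla HEK 293T cells carrying a UAS-driven beta-lactamase reporter were plated for 5 h at 37C/5% CO2, then exposed to DMSO-dissolved Tox21 10K compounds for 16 h at 37C. A LiveBLAzer B/G FRET substrate was loaded for 2 h at room temperature before fluorescence reading.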
# [9] = qHTS assay to identify small molecule agonists of the AP-1 signaling pathway (AID 1159526; calls by dose curve)
# [10] = qHTS assay to identify small molecule antagonists of the androgen receptor (AR) signaling pathway using the MDA cell line - cell viability counter screen (AID 743041; also: nearly all actives have a fitted effect of over 45% in size; also: potency is read from the fitted curve at half-maximal effect)
# Procedure, shortened: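 qHTS viability read-out; MDA-kb2 AR-luc; R1881-stimulated; 16 h exposure at 37C, 0% CO2; CellTiter-Fluor, 30 min; fluorescence intensity.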
# [11] = target: Estrogen receptor (Homo sapiens) (UniProt P03372); experiment: qHTS assay to identify small molecule agonists of the estrogen receptor alpha (ER-alpha) signaling pathway using the BG1 cell line (AID 743079); also: nearly all actives have a fitted effect of over 20% in size; also: potency is read from the fitted curve at half-maximal effect
# [12] = target: Nuclear receptor subfamily 1 group I member 2 (Rattus norvegicus) (UniProt Q9R1A7); experiment: Rat pregnane X receptor (rPXR) activation by small molecules, qHTS assay (AID 1346983); conditions: rPXR luciferase reporter cells, One-Glo luminescence, 24 h; max activation: active compounds read high; also: nearly all actives have a fitted effect of over 20% in size
# Nuclear receptor subfamily 1 group I member 2 (Rattus norvegicus), sequence (Q9R1A7 whole entry, looked up): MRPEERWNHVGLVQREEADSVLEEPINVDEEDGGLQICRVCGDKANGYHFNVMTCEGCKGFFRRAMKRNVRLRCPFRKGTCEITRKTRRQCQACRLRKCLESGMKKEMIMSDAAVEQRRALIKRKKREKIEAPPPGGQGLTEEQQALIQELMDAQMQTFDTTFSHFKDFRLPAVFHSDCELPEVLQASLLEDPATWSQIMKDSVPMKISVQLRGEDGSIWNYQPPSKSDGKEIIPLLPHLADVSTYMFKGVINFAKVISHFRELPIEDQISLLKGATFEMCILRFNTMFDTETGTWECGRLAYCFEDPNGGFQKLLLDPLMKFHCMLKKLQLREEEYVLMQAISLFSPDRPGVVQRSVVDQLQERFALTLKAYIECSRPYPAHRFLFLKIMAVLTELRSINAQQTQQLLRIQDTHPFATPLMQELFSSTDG
# Procedure, shortened: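 Cell-based rPXR luciferase reporter assay, 2,000 cells per well, rested 5hr at 37 C before compound addition in DMSO, then 24 hr at 37 C. One-Glo reagent was added and luminescence read after 30 min at room temperature.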
# [13] = target: Nuclear receptor subfamily 1 group I member 2 (Homo sapiens) (UniProt O75469); experiment: CYP3A4 induction through human pregnane X receptor (PXR) by small molecules, qHTS assay (AID 1346984); also: nearly all actives have a fitted effect of over 40% in size
# Procedure, shortened: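 Human PXR activation is tracked via CYP3A4 promoter-luciferase in DPX-2 (HepG2) cells. Compounds treat cells for 24hr at 37C, and luminescence is read after One-Glo.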
# [14] = target: Androgen receptor (Homo sapiens) (UniProt P10275); experiment: qHTS assay to identify small molecule agonists of the androgen receptor (AR) signaling pathway using the MDA cell line (AID 743040; also: nearly all actives have a fitted effect of over 20% in size)
# Androgen receptor (Homo sapiens), sequence (P10275 whole entry, looked up): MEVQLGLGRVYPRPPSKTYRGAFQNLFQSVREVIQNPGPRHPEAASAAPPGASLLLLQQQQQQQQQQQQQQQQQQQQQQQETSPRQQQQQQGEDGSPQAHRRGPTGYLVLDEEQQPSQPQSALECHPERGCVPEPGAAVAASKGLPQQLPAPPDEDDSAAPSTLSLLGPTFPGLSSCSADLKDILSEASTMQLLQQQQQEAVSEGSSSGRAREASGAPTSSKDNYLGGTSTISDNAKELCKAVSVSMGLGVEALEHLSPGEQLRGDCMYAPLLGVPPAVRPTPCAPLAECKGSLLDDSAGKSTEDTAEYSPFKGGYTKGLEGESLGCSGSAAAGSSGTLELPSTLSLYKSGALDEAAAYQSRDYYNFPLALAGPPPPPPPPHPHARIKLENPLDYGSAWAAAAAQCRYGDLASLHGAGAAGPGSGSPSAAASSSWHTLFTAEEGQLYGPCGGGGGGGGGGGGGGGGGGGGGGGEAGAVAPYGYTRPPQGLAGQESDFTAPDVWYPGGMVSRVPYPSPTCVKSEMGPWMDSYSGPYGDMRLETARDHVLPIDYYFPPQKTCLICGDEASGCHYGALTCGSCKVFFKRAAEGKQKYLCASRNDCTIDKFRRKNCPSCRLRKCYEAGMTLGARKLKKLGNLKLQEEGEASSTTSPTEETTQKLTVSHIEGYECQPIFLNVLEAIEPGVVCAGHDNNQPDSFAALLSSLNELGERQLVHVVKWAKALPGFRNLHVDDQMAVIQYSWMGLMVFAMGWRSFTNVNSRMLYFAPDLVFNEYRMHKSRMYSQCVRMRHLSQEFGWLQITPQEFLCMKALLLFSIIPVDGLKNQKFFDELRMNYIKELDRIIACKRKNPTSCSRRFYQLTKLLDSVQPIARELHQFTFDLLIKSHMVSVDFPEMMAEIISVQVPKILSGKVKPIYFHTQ
# Procedure, shortened: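 Agonist activity is measured as luciferase luminescence in human MDA-kb2 cells whose MMTV reporter responds to both AR and GR. Compounds in DMSO incubate 16 h at 37C, 0% CO2, and ONE-Glo is read after 30 min.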
# [15] = target: Androgen receptor (Homo sapiens) (UniProt P10275); experiment: qHTS assay to identify small molecule antagonists of the androgen receptor (AR) signaling pathway using the MDA cell line (AID 743042; also: potency is read from the fitted curve at half-maximal effect; nearly all actives have a fitted effect of over 55% in size)
# Procedure, shortened: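 MDA-kb2 cells (human breast carcinoma, stably carrying an MMTV-luciferase reporter responsive to AR and GR) were plated at 3,000 cells/well and preincubated 5 hr at 37C, then given compound plus R1881 agonist for 16 h. ONE-Glo luminescence was read.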
# [16] = target: Peroxisome proliferator-activated receptor gamma (Homo sapiens) (UniProt P37231); experiment: qHTS assay to identify small molecule antagonists of the peroxisome proliferator-activated receptor gamma (PPARg) signaling pathway (AID 743191; calls by dose curve; also: series mostly up to about 63 µM; nearly all actives have a fitted effect of over 30% in size)
# Procedure, shortened: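 GeneBLAzer PPARg UAS-bla HEK293H cells carrying a UAS-driven beta-lactamase reporter were plated at 3000 cells/well, preincubated 5 h at 37C, then given compound for 17 h at 37C; LiveBLAzer B/G FRET substrate was read after 1 h at room temperature.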
compound,measurement,setting,value
ClC1=C(Cl)[C@]2(Cl)[C@@H]3[C@@H](Cl)[C@H]4O[C@H]4[C@@H]3C1(Cl)C2(Cl)Cl,Potency,[1],inactive
same,Potency,[2],inactive
same,outcome,[3],inactive
same,outcome,[4],inactive
same,outcome,[5],inactive
Cc1nnc2n1-c1sc(CCc3ccc(CC(C)C)cc3)cc1C(c1ccccc1Cl)=NC2C (centres undefined),Potency,[6],23.9 µM (active)
Cc1cc(C(C)(C)c2ccc(O)c(C)c2)ccc1O,Potency,[7],9.23 µM (active)
same,outcome,[3],inactive
same,outcome,[8],inactive
same,outcome,[4],inactive
same,outcome,[5],inactive
C[C@]12CC[C@@H](O)C[C@@H]1CC[C@@H]1[C@@H]2CC[C@]2(C)C(=O)CC[C@@H]12,outcome,[9],inactive
O=C1C(I)=CC(=C(c2cc(I)c(O)c(I)c2)c2ccccc2C(=O)O)C=C1I,Potency,[10],inactive
same,Potency,[1],7.56 µM [inconclusive] (active)
same,Potency,[11],inactive
same,outcome,[3],inactive
same,outcome,[4],inactive
same,outcome,[9],inactive
same,max activation,[12],-1.41%
same,Potency,[13],inactive
COc1ccc(C(c2ccc(OC)cc2)C(Cl)(Cl)Cl)cc1,Potency,[1],43.4 µM [inconclusive] (active)
same,Potency,[11],4.97 µM (active)
CO/C=C(/C(=O)OC)c1ccccc1Oc1cc(Oc2ccccc2C#N)ncn1,Potency,[14],inactive
same,Potency,[15],6.83 µM (active)
CCc1cccc(C)c1N,outcome,[5],inactive
O=C(O)C(c1ccc(Cl)cc1)c1ccc(Cl)cc1,outcome,[5],inactive
CN1CSC(=S)N(C)C1,Potency,[10],24.3 µM (active)
same,Potency,[11],inactive
same,Potency,[2],inactive
same,Potency,[16],inactive
same,outcome,[8],inactive
same,outcome,[5],inactive
Nc1ccc(Cl)cc1Cl,outcome,[3],inactive
Clc1ccccc1-c1ccccc1Cl,Potency,[6],inactive
same,Potency,[10],inactive
same,Potency,[2],inactive
same,Potency,[7],inactive
same,outcome,[3],inactive
same,outcome,[4],inactive
